# D2 PAM-1 = positive allosteric modulators of human D2 dopamine receptor | AID 624464 | hit rate 0.23% among 360,000 | P14416 | DiscoveRx D2 beta-arrestin cells, luminescence, 90 min; 100% = 57 uM dopamine signal | potentiation, % (test concentration not listed); in the data active = potentiation above about 50%; inconclusive = mostly about 30% to 49%
# Target sequence (P14416 whole entry, looked up): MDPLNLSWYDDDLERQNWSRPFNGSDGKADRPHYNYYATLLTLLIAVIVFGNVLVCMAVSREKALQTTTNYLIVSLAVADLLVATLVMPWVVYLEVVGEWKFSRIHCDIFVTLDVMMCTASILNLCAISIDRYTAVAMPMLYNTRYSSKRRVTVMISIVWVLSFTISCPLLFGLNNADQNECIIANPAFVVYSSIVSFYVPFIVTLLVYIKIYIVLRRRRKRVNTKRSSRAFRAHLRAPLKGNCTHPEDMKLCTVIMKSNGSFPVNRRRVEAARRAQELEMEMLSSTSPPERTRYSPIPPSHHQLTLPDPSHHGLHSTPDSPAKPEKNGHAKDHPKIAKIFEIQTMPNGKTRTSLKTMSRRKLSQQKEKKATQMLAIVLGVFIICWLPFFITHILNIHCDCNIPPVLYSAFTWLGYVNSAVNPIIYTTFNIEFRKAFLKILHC
#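 PathHunter D2 cells, attached overnight at 37 deg C, received compound in DMSO plus dopamine at EC20 (50 nM final) for 90 min at 37 deg C. Beta-arrestin recruitment was read as luminescence after 1 h with detection reagent at ambient temperature.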
# D2 PAM-2 = positive allosteric modulators of human D2 dopamine receptor. P14416. HEK293 T-REx D2, calcium flux, EC20 dopamine potentiation. potentiation, % at 10 µM. hit rate 0.34% among 340,000. AID 485347;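 active = potentiation over 3 SD above the plate norm, cut at about 30% in these data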; note: 0% is about no effect
#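 Calcium flux readout, no-wash dye, 1 read/s. Inducible HEK293 Trex D2 line, overnight 30 C. Compound alone 180 s (agonist flags), then EC20 dopamine, another 180 s to score potentiation.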
# D2 ag-1 = activates the human D2 dopamine receptor; HEK293 T-REx D2 cells, calcium flux agonist mode; activation, % at 2 µM; hit rate 0.53% among 340,000; AID 485358; P14416;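 active = activation over 3 SD above normal in the single-dose calcium agonist read, cut at about 30% in these data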; note: 0% is about no effect
#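 Tetracycline-induced HEK293 Trex cells with D2 receptor force-coupled to calcium signaling, plated overnight at 30 C and loaded with no-wash calcium dye. Calcium flux read kinetically for 180 s after compound addition; responses flag agonists.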
# D2 ag-2 = agonists of human D2 dopamine receptor (beta-arrestin); DiscoveRx PathHunter D2 beta-arrestin, luminescence, 90 min; 100% = 57 uM dopamine signal; activation, % (test concentration not listed); hit rate 0.084% among 360,000; in the data active = activation above about 40%; inconclusive = between about 15% and that limit
#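 Agonist mode: compounds alone added to overnight-plated D2 PathHunter cells for 90 min at 37 C, with 57 uM final dopamine (EC100) defining full response. Beta-arrestin recruitment detected by chemiluminescent reagent, read after 1 h at ambient temperature.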
# D2 antag = D2 dopamine receptor (human) antagonism | P14416 | inhibition, % at 10 µM | HEK293 TREx D2 cells, calcium flux, dopamine EC80 | hit rate 2% among 340,000; in the data active = inhibition above about 30%; inactive = below that, where a call was filed; note: 0% is about no effect
#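 In this primary screen, negative modulation is detected by tracking calcium flux after an EC80 dopamine challenge in inducible HEK293 T-REx D2 cells preexposed to test compound for 180 s.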
# The depositor's hits bear a star; ? = inconclusive; . = no result given. Most compounds without a hit are left out; they make up all but 2.4% or so of the library.
SMILES,D2 PAM-1,D2 PAM-2,D2 ag-1,D2 ag-2,D2 antag
O=S(=O)(c1ccccc1)N1CCN(C(=S)NCCc2ccccc2)CC1,-2.5,-3.1,0.0,-3.9,38.4*
CCOc1ccc(NC(=O)/C(C#N)=C/c2ccc(N3CCCC3)c(C)c2)cc1,6.1,-3.5,32.5*,5.8,38.4*
Cc1ccc(NC(=O)Nc2nnc(SCC(=O)N3CCCCC3)s2)cc1,.,-5.4,0.6,.,.
CCCCCCc1cc2cc(-c3nnc(-c4cc(OC)c(OC)c(OC)c4)o3)c(=O)oc2cc1O,-9.7,7.2,0.3,0.1,0.4
CCN(C(=O)C1CCN(S(=O)(=O)c2ccc3c(c2)oc(=O)n3C)CC1)c1cccc(C)c1,-1.2,3.8,0.2,-3.2,38.9*
O=c1cc(-c2c(F)c(F)c(F)c(F)c2F)oc2ccccc12,-18.2,18.0,0.3,-2.8,-8.7
CCc1ccc(N/C(=N/c2nc(C)cc(C)n2)NC(C)=O)cc1,-4.0,20.4,-2.7,-3.5,6.3
COc1ccccc1NC(=O)NC1CCS(=O)(=O)C1 (stereo not given),-4.5,-5.3,0.7,-4.4,39.2*
COc1ccc(CNC(=O)c2ccc3c(c2)N(Cc2ccccc2C)C(=O)c2ccccc2S3=O)cc1 (stereo not given),.,11.6,0.2,.,.
Oc1ccc(Cl)cc1CNCc1ccc(F)cc1,-23.8,-14.5,3.6,-5.7,-2.4
O=C(Nc1ccc(NC(=O)c2cccs2)cc1)c1ccc2c(c1)OCCO2,-9.1,-16.7,2.5,-2.9,34.2*
CCC(C)(C)NC(=O)c1ccc2c(c1)N(CC(=O)NC1CCCC1)C(=O)C(C)(C)O2,-12.1,-30.7,-1.3,-5.7,62.3*
CCCCNCCOCCOc1ccccc1-c1ccccc1,-27.0,-20.6,-0.1,2.4,76.4*
COc1ccc(Cn2c(O)c(C=Nc3ccccc3C(=O)O)c3ccccc3c2=O)cc1,4.8,4.0,-0.5,5.0,32.2*
Cc1cccc(S(=O)(=O)NCCc2cn3ccccc3n2)c1,-5.7,-4.8,-2.5,4.0,32.0*
CCOc1ccc(CN2CCc3nc(Nc4ccc5c(c4)OCCO5)ncc3C2)cc1,.,5.7,1.8,.,.
CCOc1cc(C=NN=C2c3ccccc3-c3ccccc32)ccc1O,-21.5,.,.,-8.3,.
CC(C)CC1=NN2C(=N)/C(=C\c3coc4ccccc4c3=O)C(=O)N=C2S1,4.3,2.3,13.2,3.5,-4.5
COc1cccc(-c2nc(S(=O)(=O)c3ccccc3)c(N3CCC(C)CC3)o2)c1,.,-4.4,-0.5,.,.
COc1cccc(CC2(CO)CCN(Cc3ccc4cccc(F)c4n3)CC2)c1,-22.6,-22.4,0.2,1.1,61.6*
Cc1ccc(-c2ccc(CCC(=O)O)n2C(C)C)cc1,-7.3,15.5,-0.1,-1.5,32.6*
O=C(CN1CCN(Cc2ccccc2)CC1)N1CCCc2ccccc21,-22.9,-16.6,-1.0,-6.7,32.4*
CC(=O)N1CCN(C(=O)c2cccc(S(=O)(=O)Nc3c(C)n(C)n(-c4ccccc4)c3=O)c2)CC1,-14.0,-5.2,0.1,0.9,51.1*
CCc1nnc2c(NCc3cccc(OC)c3)nc3ccccc3n12,.,17.4,-0.9,.,.
Cc1ccc(-c2ccc(CCC(=O)O)n2NC(N)=S)cc1,-20.3,3.8,2.4,0.2,-8.1
SMILES,D2 PAM-1,D2 PAM-2,D2 ag-1,D2 ag-2,D2 antag
COc1ccccc1NC(=O)N1CCCC1C(=O)NCc1ccc2c(c1)OCO2 (stereo not given),-8.0,-8.5,-1.2,-3.7,-0.2
OCC1CCCCN1CC(O)COC(c1ccc(F)cc1)c1ccc(F)cc1 (stereo not given),-4.0,-4.9,0.2,-1.8,30.6*
Cc1ccc(C(=O)NCN2CCN(c3ccccc3)CC2)cc1,-28.6,-36.4,2.3,0.9,-16.3
CSc1ccc(S(=O)(=O)N2CCC(C(=O)NCC3CCCO3)CC2)cc1 (stereo not given),-10.7,32.6*,-0.3,-2.3,7.6
Cc1cc(C)c(Cn2c3ccccc3c3cnn(CC(=O)NCCCc4ccccc4)c(=O)c32)c(C)c1,.,-6.0,0.6,.,.
COC(=O)[C@@]1(Cc2ccc(F)cc2)[C@H]2c3cc(C(=O)N4CCCC4)n(CCO)c3C[C@H]2CN1C(=O)c1ccccc1,-2.2,5.8,0.2,-6.7,-2.3
CC(C)NC(=O)/C(C#N)=C\c1ccc(N(C)C)o1,-11.2,0.7,0.8,-10.5,40.3*
O=C(COC(=O)C1=NN(c2ccccc2)C(=O)CC1)NCc1ccccc1Cl,13.4,-5.0,-1.5,-2.9,31.5*
CN(C)CCNC(=O)C(=O)c1c(-c2ccccc2)cc2ccccn12,-15.9,4.5,0.0,-1.2,10.0
O=C(Cc1c(F)cccc1Cl)Nc1cccc(S(=O)(=O)NC2=NCCCCC2)c1,-25.4,3.6,0.0,-1.1,31.1*
O=C(NCC1CCCO1)c1cc(S(=O)(=O)N2CCOCC2)ccc1Cl (stereo not given),-12.2,-2.8,0.2,-4.1,-14.7
Cc1cc(C(=O)COC(=O)c2ccc3c(c2)NC(=O)CS3)c(C)n1CCc1ccc(Cl)cc1,6.2,14.3,-0.8,1.5,63.4*
CC(C)c1ccc(NC(=O)C2CCCN(S(=O)(=O)c3ccc4[nH]c(=O)ccc4c3)C2)cc1 (stereo not given),.,5.1,1.1,.,.
O=C(Nc1ccc2c(c1)N(C1CCCC1)C(=O)c1ccccc1S2)c1ccccc1F,.,-4.4,-4.7,.,.
Cc1c(C)c2cc(Cl)c(O)c(CN(C)C)c2oc1=O,-2.1,7.2,0.0,-1.3,35.2*
CC1(C)Cc2c(c(N3CCOCC3)nc3sc(C(N)=O)c(N)c23)CO1,0.3,9.9,-0.2,-3.7,-9.0
CCOC(=O)C1CCN(CCCSc2ccc(Cl)cc2)CC1,-27.0,-21.2,0.5,-1.6,46.1*
Cc1ccc(CN(C(=O)c2ccccc2F)c2ccccn2)o1,.,1.9,2.0,.,.
CCC(C)(C)NC(=O)C(c1cccn1C)N(Cc1ccc(OC)cc1)C(=O)Cn1nnc2ccccc21 (stereo not given),-4.9,9.4,0.7,-0.8,30.5*
CCN(CC)S(=O)(=O)c1ccc2c(c1)nc(SCC(=O)NC1CC1)n2-c1ccccc1OC,-5.0,.,1.0,-2.3,50.5*
c1ccc(-c2nnc(CN3CCCCC3)o2)cc1,-10.3,-3.0,2.2,-9.3,4.4
COc1cc(/C=N/NC(=O)CC2(C)OCCCO2)ccc1OCc1ccc(Cl)cc1Cl,-3.4,-6.1,0.1,-0.8,31.0*
CCN1CCN(C(CCc2ccccc2)C(=O)NC2CCCCC2)CC1 (stereo not given),-14.2,.,.,-4.2,.
Cc1ccc(C)c(N2CCN(CC3CCCCC3)CC2)c1,-19.7,-20.8,-0.8,3.2,62.2*
CCCOC(=O)c1ccc(NC(=O)c2nc3nc(C)cc(C)n3n2)cc1,-7.6,31.1*,-0.7,-3.0,7.8
N#Cc1cccc(Oc2ccc(S(=O)(=O)N3CCCC3)cn2)c1,0.9,-10.5,-0.8,-2.3,35.2*
COc1ccc(N2CCN(C(=O)c3cc(S(=O)(=O)N4CCC(C)CC4)cn3C)CC2)cc1,.,6.7,0.2,.,.
